Source: PubChem BioAssay (National Center for Advancing Translational Sciences (NCATS))
Rows were chosen to be rich in hits. Some 2.8% of all compounds tested hit in one or more screens of this group.
Pol iota inh: DNA polymerase iota (human) inhibition | Q9UNA4 | Pol iota fluorescent replication assay, 10 min | Potency, µM (highest dose often 115 µM), usual class: inhibitors | 390,000 compounds, 1% hits | AID 588590
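Fluorescent replication assay read twice, at 0 min and 10 min after adding 50 nM (final) substrate. Enzyme (10 nM) and compounds were first incubated 15 min at room temperature; enzyme-free buffer wells were negative controls.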
POLK inh: inhibitors of human DNA polymerase kappa | Q9UBT6 | purified Pol kappa, fluorescent DNA synthesis assay, 10 min | Potency, µM (doses to about 107 µM), usual class: inhibitors | 400,000 compounds, 0.53% hits | AID 588579
Target sequence (Q9UBT6 whole entry, looked up): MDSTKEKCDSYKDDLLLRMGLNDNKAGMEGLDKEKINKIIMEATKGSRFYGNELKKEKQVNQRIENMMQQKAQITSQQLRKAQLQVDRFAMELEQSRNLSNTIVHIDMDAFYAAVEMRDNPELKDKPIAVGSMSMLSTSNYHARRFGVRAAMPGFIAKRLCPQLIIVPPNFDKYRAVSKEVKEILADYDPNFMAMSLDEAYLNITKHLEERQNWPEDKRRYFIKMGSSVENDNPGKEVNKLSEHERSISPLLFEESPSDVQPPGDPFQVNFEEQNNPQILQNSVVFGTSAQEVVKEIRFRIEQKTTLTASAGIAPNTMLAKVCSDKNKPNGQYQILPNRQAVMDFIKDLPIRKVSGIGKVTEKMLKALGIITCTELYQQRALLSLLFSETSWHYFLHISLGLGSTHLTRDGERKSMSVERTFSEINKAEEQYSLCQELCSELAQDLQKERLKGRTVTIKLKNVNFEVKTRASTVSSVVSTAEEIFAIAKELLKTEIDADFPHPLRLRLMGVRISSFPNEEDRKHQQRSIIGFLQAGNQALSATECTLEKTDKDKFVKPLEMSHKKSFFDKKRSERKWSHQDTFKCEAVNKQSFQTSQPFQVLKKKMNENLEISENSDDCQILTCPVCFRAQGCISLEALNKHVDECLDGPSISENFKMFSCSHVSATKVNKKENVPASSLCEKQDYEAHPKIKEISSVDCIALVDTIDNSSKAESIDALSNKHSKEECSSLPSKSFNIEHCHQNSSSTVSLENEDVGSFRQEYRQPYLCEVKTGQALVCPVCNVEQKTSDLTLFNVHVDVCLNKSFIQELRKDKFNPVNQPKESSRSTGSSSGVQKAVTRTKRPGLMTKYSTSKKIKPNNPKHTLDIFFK
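Activity was followed as the change in fluorescence between reads at 0 and 10 min after starting the reaction with 50 nM substrate. Beforehand, 10 nM polymerase had been preincubated with compound for 15 min at room temperature.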
PI5P4Ka inh: blocks human PI5P4K alpha kinase activity; 330,000 compounds, 1.2% hits; P48426; max response, %; PI5P4Kalpha enzyme, ADP-Glo luminescence, 60 min; stronger effect = lower value; active = max response of -50% or lower; inconclusive = between -30% and -50%; inactive = -30% or higher; note: value at the top dose of about 77 µM
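Controls without substrate or without enzyme flank wells where PI5P4Kalpha converts substrate using 5 microM ATP (final). Incubation lasts 60 minutes at room temperature; ADP formed is read by ADP-Glo luminescence.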
Pol beta inh: inhibitors of human DNA polymerase beta; Pol beta primer extension/strand displacement, fluorescence kinetic; Potency, µM (highest dose often 114 µM), hits mostly inhibitors; 340,000 compounds, 1.3% hits
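Values derive from four-parameter Hill fits of normalized kinetic data: reads at 0 and 10 min following addition of 50 nM substrate to 10 nM Pol beta preincubated 15 min with compound.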
Pol eta inh: blocks human DNA polymerase eta activity. Q9Y253. recombinant Pol eta, fluorescent DNA replication assay. Potency, µM (titrated, usually from 114 µM), hits mostly inhibitors. 390,000 compounds, 1.2% hits
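Pol eta at 10 nM preincubated with compounds 15 min at room temperature; reaction started with fluorescent substrate (50 nM final) and read kinetically at 0 and 10 min.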
WRN inhibitor: WRN helicase (human) inhibition | Q14191 | WRN helicase unwinding, fluorescent forked duplex, kinetic | Potency, µM (highest dose often 114 µM), most hits filed as inhibitors | 360,000 compounds, 0.46% hits | AID 651768; note: nearly all actives have a fitted effect of over 55% in size
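Enzyme (20 nM final) and test compound sit together 15 min at room temperature before substrate addition. Substrate is a single-forked duplex oligonucleotide (100 nM) labelled with fluorophore and quencher, with 2 mM ATP; helicase unwinding raises red fluorescence, read kinetically.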
Each line names hits and unclear results; the compound was inactive in the other large screens; ! = a repeat was not active. Unless noted, calls come from the whole dose curve; as a rule, active = well fitted curve in the direction sought with a large enough effect; inconclusive = small, poorly fitted or top-dose-only effect, or another doubt; inactive = no such curve, though single readings can be large; an effect the other way counts as inactive or inconclusive.

COc1ccc(/C=N/NC(=O)CCC(=O)Nc2ccccc2)cc1OC	Pol iota inh inconclusive, Pol beta inh inconclusive
CC(C)N=c1scc(-c2cccs2)n1/N=C/c1ccc(O)c(O)c1O	Pol iota inh inconclusive, POLK inh inconclusive, PI5P4Ka inh -60.2, Pol beta inh 2.24µM, Pol eta inh inconclusive, WRN inhibitor inconclusive
Cc1ccc(S(=O)(=O)Nc2ccccc2)cc1[N+](=O)[O-]	Pol eta inh inconclusive (no result: Pol beta inh)
CC(C)C[C@@H](CN1CCC[C@H]1CN1C(=O)C(=O)NC[C@@H]1Cc1ccccc1)N1C[C@H](Cc2ccccc2)N(CC2CCCCCC2)C(=O)C1=O	none (no result: Pol iota inh, POLK inh, Pol beta inh, Pol eta inh)
O=C(Oc1coc(CSc2nnc(NC(=O)C3CC3)s2)cc1=O)c1c(F)cccc1F	Pol iota inh inconclusive, Pol beta inh 20µM, Pol eta inh inconclusive
O=C1NC(=O)/C(=C/c2ccccc2OCc2ccccc2)S1	none
O=C(CSc1nncs1)Nc1ccc2c(c1)OCO2	none
CN(/C=C/C(=C\C=[N+](C)c1ccccc1)OCCCS(=O)(=O)[O-])c1ccccc1	Pol iota inh inconclusive, POLK inh inconclusive, Pol beta inh 50.1µM
CCN(CC)c1ccc(NC(=O)Nc2ccc(C(C)=O)cc2)cc1	Pol beta inh inconclusive
CC(=O)Nc1ccc(S(=O)(=O)/N=C2/NC(=O)/C(=C\c3ccco3)S2)cc1	Pol iota inh inconclusive, POLK inh inconclusive, Pol beta inh 10µM, Pol eta inh 20µM
CN(C)CCn1nnnc1SCC1=C(C(=O)O)N2C(=O)[C@@H](NC(=O)Cc3csc(N)n3)[C@H]2SC1	Pol iota inh 14µM, POLK inh 50µM, Pol eta inh inconclusive (no result: Pol beta inh)
CCc1ccc(N=C2NC(=O)/C(=C/c3ccc(OCC(=O)O)c(OC)c3)S2)cc1	Pol iota inh inconclusive, PI5P4Ka inh -75, Pol beta inh 20µM, WRN inhibitor inconclusive
Cc1ccc(-c2cc(-c3ccc4c(c3)OCO4)c(C#N)c(N)n2)o1	Pol beta inh inconclusive (no result: PI5P4Ka inh)
O=c1c(-c2ccc(O)cc2)coc2cc(O)cc(O)c12	Pol beta inh inconclusive
N#Cc1ccccc1OCC(=O)Nc1c(C(=O)C2CC2)oc2ccccc12	none
O=C1NC(c2cccc(Br)c2)=N/C1=C\c1ccco1	Pol iota inh 25.1µM, PI5P4Ka inh inconclusive, Pol beta inh 44.7µM
CCc1sc(-c2cc3cccc(OC)c3oc2=O)nc1-c1cc(C)ccc1C	Pol iota inh inconclusive (no result: PI5P4Ka inh, Pol beta inh, Pol eta inh, WRN inhibitor)
C/C(=N\NC(=O)c1cc2ccccc2cc1O)c1ccccn1	PI5P4Ka inh -54
N#C/C(=C\c1ccc(/C=C(/C#N)c2nn(CCO)c(N)c2C#N)cc1)c1nn(CCO)c(N)c1C#N	WRN inhibitor 56.2µM
Cc1ccc(C(=O)CC2(O)C(=O)N(CCc3ccccc3)c3ccc(Br)cc32)o1 (stereo unspecified)	none
O=C(NC1CCCCC1)C(c1ccccn1)N(C(=O)c1csnn1)C1CCCCC1 (stereo unspecified)	none
NS(=O)(=O)c1ccc2c(c1)C(=NO)c1cc(S(N)(=O)=O)ccc1-2	Pol beta inh inconclusive
O=C(CSc1nnc2c3ccccc3c3ccccc3c2n1)Nc1ccccc1F	PI5P4Ka inh inconclusive, Pol beta inh 11µM, Pol eta inh 32µM, WRN inhibitor inconclusive
O=S(=O)(c1ccccc1)N(C1=NCCS1)S(=O)(=O)c1ccccc1	none (no result: PI5P4Ka inh)
Cc1ccc(NC(=O)Nc2ccc3c(c2)N(C)C(=O)CS3)nc1	Pol iota inh 89µM, Pol beta inh inconclusive (no result: PI5P4Ka inh)
O=C1c2ccc(-c3ccc(F)cc3OCc3ccccc3)cc2S(=O)(=O)c2cccc(C(=O)N3CCN(c4ncc(Br)cn4)CC3)c21	none (no result: Pol beta inh)
CC(=O)Oc1ccc2c(=O)c(/C=N/c3cc(=O)[nH]c(=S)[nH]3)coc2c1	Pol iota inh inconclusive, PI5P4Ka inh -91, Pol eta inh inconclusive
O=C(Nc1cccc([N+](=O)[O-])c1)c1cccc(C(=O)Nc2cccc([N+](=O)[O-])c2)c1	Pol beta inh 1.1µM
O=C(CC1SC(=O)N(c2ccccc2)C1=O)Nc1ccccc1 (stereo unspecified)	Pol iota inh inconclusive, WRN inhibitor 39.8µM (no result: PI5P4Ka inh)
C/C(=N\NC(=O)c1cc2ccccc2cc1O)c1cc2ccccc2o1	Pol iota inh 22µM, POLK inh 79µM, PI5P4Ka inh -91, Pol beta inh 7.1µM, Pol eta inh 56µM, WRN inhibitor inconclusive
CN(CC(=O)O)c1ccc(/C=C2\C=Cc3ccccc32)cc1	POLK inh 56µM! (no result: PI5P4Ka inh, Pol beta inh, Pol eta inh, WRN inhibitor)
CCOC(=O)c1nc(C)nc(Sc2n[nH]c(-c3ccccc3)n2)c1C	none
COc1ccc(/C=C/C(=O)c2c(O)ccc3c(C)cc(=O)oc23)cc1	Pol iota inh 18µM
CC(C)C(CO)NC(=O)CC(=O)NC(CO)C(C)C (stereo unspecified)	none (no result: PI5P4Ka inh)
CCOc1ccc(-c2nc(S(=O)(=O)c3ccccc3)c(NC)o2)cc1	none
CCCOc1ccc(/C=C/c2[nH]c(=O)[nH]c(=O)c2[N+](=O)[O-])cc1OCC	none
COCCNC(=O)Cn1nc(C)c2c(C)n(-c3ccc(C)cc3)nc2c1=O	none (no result: PI5P4Ka inh, WRN inhibitor)
NCc1ccccc1CC(=O)N[C@@H]1C(=O)N2C(C(=O)O)=C(CSc3nnnn3CC(=O)O)CS[C@@H]12	none (no result: Pol iota inh, PI5P4Ka inh, Pol beta inh, Pol eta inh, WRN inhibitor)
Cc1ccc(/C=C2\SC(=S)N(CC3CCCO3)C2=O)o1 (stereo unspecified)	Pol iota inh inconclusive, POLK inh inconclusive, PI5P4Ka inh inconclusive, Pol beta inh 20µM, Pol eta inh inconclusive
N#Cc1ccccc1NC(=S)NC(=O)c1cccs1	PI5P4Ka inh -56
COc1ccc(COc2ccsc2C(=O)Nc2ccc(Cl)c(Cl)c2)cc1	Pol beta inh 35.5µM, Pol eta inh inconclusive (no result: PI5P4Ka inh)
Cc1cc(C)cc(CSCC(=O)N/N=C/c2ccc(OCC(=O)NCc3ccco3)cc2)c1	Pol iota inh inconclusive, Pol beta inh 25.1µM (no result: PI5P4Ka inh)
c1ccc2c(C(c3c[nH]c4ccccc34)c3c[nH]c4ccccc34)c[nH]c2c1	none (no result: PI5P4Ka inh, Pol beta inh, Pol eta inh, WRN inhibitor)
CC(C)n1c(CNC(=O)c2ccccc2F)nnc1SCC(=O)NC1CCCCC1	Pol iota inh inconclusive, PI5P4Ka inh -71 (no result: Pol beta inh)
CCC(=O)NC(c1cccs1)c1cc([N+](=O)[O-])c2cccnc2c1O (stereo unspecified)	none
COc1cccc(-c2nnc(NC(=O)Cc3cccs3)s2)c1	PI5P4Ka inh inconclusive, Pol beta inh 20µM, Pol eta inh inconclusive
Cc1ccc(NCc2ccccc2O)cc1	none (no result: PI5P4Ka inh)
O=C(Nc1cccc([N+](=O)[O-])c1)c1ccc2c(c1)C(=O)N(c1ccccn1)C2=O	Pol beta inh 45µM
